Results on seven molecules are retold here after PubChem BioAssay (EPA / NIEHS).

The source made the active and inactive calls. The calls were made as follows: active = hit-call score of the fitted dose curve at least 0.9, where 1 is the maximum; inactive = score below 0.9.

Read-out in assay [1]: Tissue Factor, F3 (gene 2152)
Kind of assay: BSK_CASM3C_TissueFactor: BioMAP Diversity Plus: CASM3C Assay for Tissue Factor Biomarker Activity (AID 2283052).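 Also: cell surface tissue factor protein level read by ELISA.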 Particulars: primary human coronary artery smooth muscle cells; actives raise or lower the signal.

Read-out in assay [2]: Interferon-gamma inducible Protein 10 (IP10), CXCL10 (gene 3627)
Kind of assay: BSK_hDFCGF_IP10: BioMAP Diversity Plus: hDFCGF Assay for Interferon-gamma inducible Protein 10 (IP10) Biomarker Activity (AID 2283053). The conditions noted are these: primary human foreskin fibroblasts; actives raise or lower the signal. An outline of the steps: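 Human foreskin fibroblast primary cells (hDFCGF system) were dosed with chemical and assayed at 24 h; IP-10 measured by ELISA. Activity fitted bidirectionally relative to DMSO negative control as baseline.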

Read-out in assay [3]: Urokinase-type plasminogen activator receptor (uPAR), PLAUR (gene 5329)
Kind of assay: BSK_CASM3C_uPAR: BioMAP Diversity Plus: CASM3C Assay for Urokinase-type plasminogen activator receptor (uPAR) Biomarker Activity (AID 2283054).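 Also: cell-surface uPAR protein level quantified by ELISA.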 Particulars: primary human coronary artery smooth muscle cells; actives raise or lower the signal.

Read-out in assay [4]: Vascular cell adhesion molecule 1 (VCAM1), VCAM1 (gene 7412)
Kind of assay: BSK_CASM3C_VCAM1: BioMAP Diversity Plus: CASM3C Assay for Vascular cell adhesion molecule 1 (VCAM1) Biomarker Activity (AID 2283055).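 Also: VCAM-1 protein level quantified by ELISA on the cells.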 The conditions noted are these: primary human coronary artery smooth muscle cells; actives raise or lower the signal.

Read-out in assay [5]: Collagen III, COL3A1 (gene 1281)
Kind of assay: BSK_hDFCGF_CollagenIII: BioMAP Diversity Plus: hDFCGF Assay for Collagen III Biomarker Activity (AID 2283056). Particulars: primary human foreskin fibroblasts; actives raise or lower the signal. The gist of the method: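 Human foreskin primary fibroblasts were exposed to test chemicals for 24 h, after which collagen III was quantified by ELISA. Activity was fitted bidirectionally against DMSO as negative control and baseline.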

Read-out in assay [6]: Epidermal growth factor receptor (EGFR), EGFR (gene 1956)
Kind of assay: BSK_hDFCGF_EGFR: BioMAP Diversity Plus: hDFCGF Assay for Epidermal growth factor receptor (EGFR) Biomarker Activity (AID 2283057). Particulars: primary human foreskin fibroblasts; actives raise or lower the signal. An outline of the steps:
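Primary human foreskin fibroblasts were exposed to compound for 24 h, after which cell-surface EGFR was quantified by ELISA. Activity was fitted bidirectionally against the DMSO negative control as baseline.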

Read-out in assay [7]: Interleukin-8 (IL8), CXCL8 (gene 3576)
Kind of assay: BSK_hDFCGF_IL8: BioMAP Diversity Plus: hDFCGF Assay for Interleukin-8 (IL8) Biomarker Activity (AID 2283058). The conditions noted are these: primary human foreskin fibroblasts; actives raise or lower the signal. The gist of the method:
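hDFCGF human dermal fibroblasts; 24 h chemical exposure; IL-8 by ELISA; bidirectional curve fit vs DMSO baseline; gain or loss of signal scored.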

Assay [8] is described as follows: BSK_hDFCGF_Proliferation: Cell Proliferation Assessment in the BioMAP Diversity Plus: hDFCGF Assay (AID 2283059).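 Also: curves fitted for both rise and fall of signal versus DMSO baseline.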 The conditions noted are these: primary human foreskin fibroblasts. The gist of the method: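 Sub-confluent human foreskin fibroblast cultures receive test chemical […]. Relative cell number is quantified by sulforhodamine B staining (0.1%, after 10% TCA fixation) at 560 nm, with bidirectional fitting referenced to DMSO.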

Read-out in assay [9]: Macrophage colony-stimulating factor (MCSF), CSF1 (gene 1435)
Kind of assay: BSK_hDFCGF_MCSF: BioMAP Diversity Plus: hDFCGF Assay for Macrophage colony-stimulating factor (MCSF) Biomarker Activity (AID 2283060). The conditions noted are these: primary human foreskin fibroblasts; actives raise or lower the signal. The gist of the method: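 Human foreskin primary fibroblasts were treated with test chemical for 24 h, and M-CSF was then measured by ELISA. Data were fitted bidirectionally against DMSO as the negative control and activity baseline.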

Assay [10] can be described thus: BSK_hDFCGF_SRB: Viability Assessment in the BioMAP Diversity Plus: hDFCGF Assay (AID 2283061).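 Also: cells exposed to compound for 24 h before the read.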 Particulars: primary human foreskin fibroblasts. An outline of the steps: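 Human foreskin primary fibroblasts were treated with compound and assessed 24 h after dosing. Total protein was measured by sulforhodamine B staining (0.1% SRB after 10% TCA fixation, 560 nm read) as a cytotoxicity marker, with bidirectional fitting against DMSO baseline.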

Read-out in assay [11]: TIMP metallopeptidase inhibitor 1 (TIMP1), TIMP1 (gene 7076)
Kind of assay: BSK_hDFCGF_TIMP1: BioMAP Diversity Plus: hDFCGF Assay for TIMP metallopeptidase inhibitor 1 (TIMP1) Biomarker Activity (AID 2283062). The conditions noted are these: primary human foreskin fibroblasts; actives raise or lower the signal. The gist of the method: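 Primary human foreskin fibroblasts in the hDFCGF system were dosed with compound for 24 h, then TIMP-1 was measured by ELISA. Activity was fitted bidirectionally relative to DMSO control; parallel SRB staining assessed cytotoxicity.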

Read-out in assay [12]: Monokine induced gamma interferon (MIG), CXCL9 (gene 4283)
Kind of assay: BSK_hDFCGF_MIG: BioMAP Diversity Plus: hDFCGF Assay for Monokine induced gamma interferon (MIG) Biomarker Activity (AID 2283063). The conditions noted are these: primary human foreskin fibroblasts; actives raise or lower the signal. An outline of the steps: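 ELISA read-out of MIG from primary human dermal fibroblasts 24 h post-dosing. Gain or loss of signal fitted bidirectionally, DMSO as baseline.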

Read-out in assay [13]: Matrix Metallopeptidase 1 (MMP1), MMP1 (gene 4312)
Kind of assay: BSK_hDFCGF_MMP1: BioMAP Diversity Plus: hDFCGF Assay for Matrix Metallopeptidase 1 (MMP1) Biomarker Activity (AID 2283064). Particulars: primary human foreskin fibroblasts; actives raise or lower the signal. An outline of the steps: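 hDFCGF primary fibroblasts (human foreskin); chemical added; 24 h; MMP1 by ELISA; bidirectional fit vs DMSO.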

Read-out in assay [14]: Vascular cell adhesion molecule 1 (VCAM1), VCAM1 (gene 7412)
Kind of assay: BSK_hDFCGF_VCAM1: BioMAP Diversity Plus: hDFCGF Assay for Vascular cell adhesion molecule 1 (VCAM1) Biomarker Activity (AID 2283065). The conditions noted are these: primary human foreskin fibroblasts; actives raise or lower the signal. The gist of the method:
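Primary human foreskin fibroblasts (hDFCGF system) were dosed with chemical and VCAM-1 was measured by ELISA 24 h later. Bidirectional curve fitting used DMSO as negative control and activity baseline.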

Read-out in assay [15]: Plasminogen activator inhibitor-1 (PAI1), SERPINE1 (gene 5054)
Kind of assay: BSK_hDFCGF_PAI1: BioMAP Diversity Plus: hDFCGF Assay for Plasminogen activator inhibitor-1 (PAI1) Biomarker Activity (AID 2283066). Particulars: primary human foreskin fibroblasts; actives raise or lower the signal. An outline of the steps:
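Human foreskin fibroblasts in the hDFCGF system were dosed with compound for 24 h; PAI-1 was quantified by ELISA. Bidirectional curve fitting used DMSO as negative control and baseline.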

Read-out in assay [16]: Intercellular Adhesion Molecule 1 (ICAM1), ICAM1 (gene 3383)
Kind of assay: BSK_KF3CT_ICAM1: BioMAP Diversity Plus: KF3CT Assay for Intercellular Adhesion Molecule 1 (ICAM1) Biomarker Activity (AID 2283067). The conditions noted are these: primary human keratinocytes with fibroblasts; actives raise or lower the signal. The gist of the method: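 Human keratinocyte plus foreskin fibroblast primary co-culture was exposed to chemical for 24 h. ICAM-1 was then quantified by ELISA, and the data were fit bidirectionally against DMSO as the negative control and baseline.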

Read-out in assay [17]: Interferon-gamma inducible Protein 10 (IP10), CXCL10 (gene 3627)
Kind of assay: BSK_KF3CT_IP10: BioMAP Diversity Plus: KF3CT Assay for Interferon-gamma inducible Protein 10 (IP10) Biomarker Activity (AID 2283068). Particulars: primary human keratinocytes with fibroblasts; actives raise or lower the signal. The gist of the method:
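ELISA read-out of IP-10 after 24 h chemical dosing of human skin primary co-culture (keratinocytes, foreskin fibroblasts). Gain or loss of signal relative to DMSO, bidirectional curve fit.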

The nature of assay [18]: BSK_KF3CT_SRB: Viability Assessment in the BioMAP Diversity Plus: KF3CT Assay (AID 2283069).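 Also: fitted for both signal gain and loss against DMSO baseline.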 The conditions noted are these: primary human keratinocytes with fibroblasts. An outline of the steps:
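Keratinocytes co-cultured with foreskin fibroblasts (human primary); chemical added, 24 h; fix 10% TCA, stain 0.1% SRB, A560. Bidirectional fit vs DMSO.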

Read-out in assay [19]: Interleukin-1 alpha (IL1a), IL1A (gene 3552)
Kind of assay: BSK_KF3CT_IL1a: BioMAP Diversity Plus: KF3CT Assay for Interleukin-1 alpha (IL1a) Biomarker Activity (AID 2283070). The conditions noted are these: primary human keratinocytes with fibroblasts; actives raise or lower the signal. The gist of the method:
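Chemicals were dosed onto co-cultured human keratinocytes and foreskin fibroblasts, IL-1a was quantified by ELISA at 24 h, and activity was fitted in both directions relative to DMSO controls.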

Read-out in assay [20]: TIMP metallopeptidase inhibitor 2 (TIMP2), TIMP2 (gene 7077)
Kind of assay: BSK_KF3CT_TIMP2: BioMAP Diversity Plus: KF3CT Assay for TIMP metallopeptidase inhibitor 2 (TIMP2) Biomarker Activity (AID 2283071). Particulars: primary human keratinocytes with fibroblasts; actives raise or lower the signal. The gist of the method:
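Human primary keratinocyte/foreskin fibroblast co-culture dosed with chemical and sampled at 24 h. TIMP-2 levels quantified by ELISA; bidirectional fitting against DMSO negative control as baseline.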

Turning to `Oc1ccc2c(c1)OC[C@@H](N1CCC(O)(c3ccc(F)cc3)CC1)[C@H]2O`, the outcome in assay [1], in assay [2], in assay [3], in assay [4], in [5] and in assay [6] was inactive. For the same molecule, the result in assay [7], in assay [8], in assay [9], in [10], in assay [11] and in assay [12] was inactive. Also, the outcome in assay [13], in assay [14], in [15], in [16], in assay [17] and in assay [18] was inactive. Further, the outcome in assay [19] and in assay [20] was inactive.

`O=C(O)CCCCC(=O)O`: the outcome in assay [1], in assay [2], in [3], in assay [4], in assay [5] and in [6] was inactive. Further, the outcome in assay [7], in assay [8], in [9], in assay [10], in assay [11] and in assay [12] was inactive. Further, the result in [13], in assay [14], in assay [15], in [16], in [17] and in [18] was inactive. Further, the result in assay [19] and in assay [20] was inactive.

Consider `Clc1cc(Cl)c(Cl)cc1Cl`, for which the result in assay [1], in assay [2], in assay [3], in assay [4], in assay [5] and in [6] was inactive. Besides, the outcome in assay [7], in assay [9], in assay [10], in assay [11], in assay [12] and in assay [13] was inactive. In addition, the outcome in assay [14], in assay [15], in [16], in [17], in assay [18] and in [19] was inactive.

`CNC(=O)[C@H]1O[C@@H](n2cnc3c(NCc4cc(Cl)ccc4OCc4cc(C)no4)ncnc32)[C@H](O)[C@@H]1N`: the result in assay [1], in assay [2], in assay [3], in [4], in assay [5] and in [6] was inactive. Also, the result in assay [7], in assay [8], in assay [9], in assay [10], in assay [11] and in assay [12] was inactive. Besides, the result in [13], in assay [14], in assay [15], in assay [16], in assay [17] and in [18] was inactive. In addition, the result in assay [19] and in [20] was inactive.

As to `CC(=O)C(C)=CC1C(C)=CCCC1(C)C` (configuration not stated), the outcome in [1], in [2], in [3], in [4], in assay [5] and in assay [6] was inactive. The outcome in assay [7], in [8], in assay [9], in [10], in assay [11] and in assay [12] was inactive. In addition, the outcome in assay [13], in assay [14], in assay [15], in assay [16], in assay [17] and in [18] was inactive. Also, in assay [19], the outcome was inactive.

On to `C=CCOC(=O)c1ccccc1C(=O)OCC=C`, for which the result in assay [1], in [2], in [3], in assay [4], in [5] and in assay [6] was inactive. Also, the outcome in assay [7], in assay [8], in assay [9], in assay [10], in assay [11] and in [12] was inactive. Moreover, the result in assay [13], in assay [14], in [15], in [16], in assay [17] and in assay [18] was inactive. The result in assay [19] and in [20] was inactive.

By AC50 is commonly meant the concentration at which the activity in the assay is half-maximal. For `COc1ccc(S(=O)(=O)N2C(=O)[C@@](c3ccccc3OC)(N3C[C@H](O)C[C@H]3C(=O)N(C)C)c3cc(Cl)ccc32)c(OC)c1`, the outcome in assay [1], in [2], in assay [3], in assay [4], in [5] and in assay [6] was inactive. Besides, the outcome in assay [7], in assay [9], in [11], in [12], in assay [14] and in [15] was inactive. In addition, the result in assay [16], in assay [17], in assay [18], in assay [19] and in [20] was inactive. The AC50 in assay [8] is 30.5 µM (active); in assay [10] it was 26.5 µM (active); in [13], 4.5 µM (active).
